# Only some compounds are listed: those with a hit (about 6.2% of all), similar ones and a draw of the others.
# HT1080 IDH1KD tx = qHTS for induction of synthetic lethality in tumor cells producing 2HG: qHTS for the HT-1080-IDH1KD cell line; AID 686971, 2013; Potency, µM (titrated, usually from 46.1 µM), inactives show at the highest dose activity, negative = toxicity, actives largely listed as cytotoxic; HT-1080 IDH1 knockdown viability, ATP luminescence, 48 h; 360,000 tested, 2% active;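 note: 0% = DMSO wells and -100% = cell-free medium wells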
#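 Cytotoxicity counter-line: IDH1KD HT-1080, 48 h, CellTiter-Glo. Curves classed by r2, magnitude and activity.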
# S2 tox = Viability Counterscreen for Primary qHTS for Inhibitors of ATXN expression; S2 cells (HEK-293 line with an ATXN2-luciferase reporter) viability, CellTiter-Fluor protease fluorescence, 24 h; 400,000 tested, 0.49% active; Potency, µM (series often up to 56.7 µM), hits mostly cytotoxic; AID 651635, 2014; note: nearly all actives have a fitted effect of over 40% in size
# HT1080-NT tox = qHTS for induction of synthetic lethality in tumor cells producing 2HG: qHTS for the HT-1080-NT fibrosarcoma cell line; HT-1080-NT fibrosarcoma viability, CellTiter-Glo ATP luminescence, 48 h; Potency, µM (series often up to 46.1 µM), inactives show at the highest dose activity, negative = less viability, usual class: cytotoxic; 360,000 tested, 1.6% active; AID 686970, 2013;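 note: NT is the 2HG producing partner of a matched IDH1 knockdown line; 0% = DMSO-treated cells and -100% = media-only wells without cells; nearly all actives have a fitted effect of over 55% in size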
#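 Luminescent CellTiter-Glo readout after 48 hours of compound exposure at 37 degrees C defined viability of HT-1080-NT cells. Activity was normalized to DMSO wells and cell-free media wells; concentration-response curves were fitted and assigned curve classes.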
# KB-3-1 cytotox = qHTS assay for MDR1-selective chemotherapeutics: Primary screen using the parental adenocarcinoma cell KB-3-1 | KB-3-1 viability, CellTiter-Glo ATP luminescence, 72 h | Potency, µM (highest dose often 46.1 µM), hits mostly cytotoxic | 400,000 tested, 1.4% active | AID 1347075, 2019; note: % is set by controls: 0 for no effect and ±100 for the full control effect; nearly all actives have a fitted effect of over 60% in size
#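 Cytotoxicity in the drug-sensitive parental line KB-3-1 was scored as loss of CellTiter-Glo luminescence following 72 h incubation with compound. Values come from curve fitting of normalized concentration-response data.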
# ATXN2 expr inh = Primary qHTS for Inhibitors of ATXN expression; AID 1745845, 2022; HEK-293 ATXN2-luciferase reporter, luminescence, 24 h; Potency, µM (top dose mostly 57 µM), for the others: at the highest dose activity change, negative = inhibition, hits mostly inhibitors; 360,000 tested, 0.72% active; note: % is set by controls: 0 for no effect and ±100 for the full control effect; nearly all actives have a fitted effect of over 55% in size
#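 ATXN2-luciferase reporter cells (luciferase flanked by upstream and downstream ATXN2 gene portions) were treated 24 h at 37 °C with compounds at up to 57 uM. SteadyGlo luminescence gave expression; GF-AFC fluorescence gave viability.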
# KB-V1 MDR tox = qHTS assay for MDR1-selective chemotherapeutics: Primary screen using the drug-selected MDR subline cells KB-V1. Potency, µM (titrated, usually from 46.1 µM), usual class: cytotoxic. 400,000 tested, 3.4% active. KB-V1 MDR cells viability, CellTiter-Glo, 72 h. AID 1347076, 2019; note: % is set by controls: 0 for no effect and ±100 for the full control effect; nearly all actives have a fitted effect of over 60% in size
#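 Following 72 h at 37 degrees C with compound, KB-V1 cell viability was read by CellTiter-Glo luminescence, medium being phenol-red-free DMEM plus 10% FBS; concentration-response parameters came from normalized, curve-fitted qHTS data.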
# * hit, by the source's call; i = inactive; u = inconclusive; x = no result shown; [ ] = remark or other dose. Calls come from the whole dose curve; as a rule, active = well fitted curve in the direction sought with a large enough effect; inconclusive = small, poorly fitted or top-dose-only effect, or another doubt; inactive = no such curve, though single readings can be large; an effect the other way counts as inactive or inconclusive. Potency is the fitted concentration of half-maximal effect.
SMILES,HT1080 IDH1KD tx,S2 tox,HT1080-NT tox,KB-3-1 cytotox,ATXN2 expr inh,KB-V1 MDR tox
CC(=O)N1CCc2c(sc3c2c(=O)n(-c2cc(Cl)ccc2C)c(=O)n3C)C1,x,i,x,u,7.3%,u
CC[C@]12c3[nH]c4cc(CCC(=O)N(C)C)ccc4c3CCN1C(=O)[C@@H](CC(=O)NC/C=C(\C)CCC=C(C)C)C[C@@H]2C(=O)N1CCN(C(=O)c2ccco2)CC1,20.6µM*,u,u,u,u,i
COC(=O)[C@@]12C[C@@H](CC(=O)NCC3CCCCC3)C(=O)N(Cc3ccc4c(c3)OCO4)C1=CCC(C)(C)C2,u,x,u,u,x,20.6µM*
Cc1cccc(-n2cnc3cc(C(=O)NCC4CCCO4)ccc32)c1 (centres undefined),u,i,u,18.4µM*,x,u
CCCNC(=O)c1ccccc1NC(=O)c1ccccc1N(C)S(=O)(=O)c1ccccc1,-11.4%,i,-2.2%,u,9.3%,9.2µM*
Cc1ccc(CN2C(=O)C(F)(F)Oc3ccccc32)cc1,0.9%,i,-15.8%,i,7.4%,i
O=C(Nc1cc(S(=O)(=O)N2CCOCC2)ccc1N1CCOCC1)c1cnccn1,-1.6%,i,0.3%,i,-6.6%,10.3µM*
Cc1ccc(NC(=O)CN(C)C(=O)Cc2ccc(Cl)c(Cl)c2)cc1,u,i,-15.0%,i,-18.1%,i
OC1(c2cccc(C(F)(F)F)c2)CCN(c2ncnc3c2[nH]c2ccc(F)cc23)CC1,18.4µM*,i,23.1µM*,i,5.8%,i
Cc1cccc(CSc2nc(N)c(C#N)c(-c3cccs3)c2C#N)c1,-26.8%,x,-9.6%,u,x,11.2µM*
CC1(C)Cc2c(sc3nnn(Cc4ccc(Cl)cc4)c(=O)c23)CO1,-1.1%,i,4.2%,u,-14.8%,6.51µM*
Cc1ccc(S(=O)(=O)CCC(=O)N2CCc3ccccc32)cc1,-0.3%,i,0.8%,i,2.1%,20.6µM*
O=C(c1cnsn1)N1CCOc2ccc(C(O)C(c3ccccc3)c3ccccc3)cc2C1 (centres undefined),x,i,x,x,x,x
CCCN(CC(=O)Nc1ccc(C)cc1Br)CC(=O)Nc1ccc(F)c(F)c1F,-14.8%,u,-2.7%,i,-5.5%,8.2µM*
COc1ccccc1Nc1nc(N)nc(CSc2nccc(C)n2)n1,3.5%,i,2.4%,i,8.7%,i
CCC(C)n1c(=N)c(C(=O)NC2CCCCC2)cc2c(=O)n3ccccc3nc21 (centres undefined),x,x,x,i,-4.6%,i
COc1ccc(CN2CCOc3ccc(CN4CCC(O)CC4)cc3C2)c(OC)c1OC,x,i,x,x,x,x
COC(=O)CN1C(C(=O)c2ccccc2)=C(OC(=O)c2ccc(C)cc2)c2ccccc2S1(=O)=O,x,u,x,i,3.4%,i
CC(C)Cc1ccc(C(C)C(=O)Nc2ccc(O)cc2)cc1 (centres undefined),-10.3%,u,-16.7%,i,x,u
COc1ccccc1-n1c(=S)sc2c(=O)n(Cc3ccco3)c(SC)nc21,-1.1%,i,-5.4%,i,8.6%,14.6µM*
COc1ccc(/C=C2\N=C(c3ccccc3Cl)NC2=O)cc1,14.6µM*,i,-22.9%,u,x,u
CCCCCCCCCn1c2c(c(=N)c3c1CCC3)CCCC2,4.61µM*,u,7.31µM*,u,u,i
Oc1ccccc1-c1nc(NCc2ccccc2)c2ccccc2n1,-7.9%,i,u,i,-33.1%,i
O=C(NCCc1csc(-c2cccnc2)n1)c1cccs1,9.0%,i,8.4%,i,9.4%,i
COC(=O)c1cn(NC(=O)c2cc([N+](=O)[O-])ccc2F)c(=O)c2ccccc12,9.2µM*,i,u,u,1.06µM*,11.6µM*
SMILES,HT1080 IDH1KD tx,S2 tox,HT1080-NT tox,KB-3-1 cytotox,ATXN2 expr inh,KB-V1 MDR tox
Fc1cccc(F)c1/C=N/NC(=S)Nc1cccnc1,6.9%,u,8.5%,i,-26.0%,i
CS(=O)(=O)N(CC(=O)N1CCN(c2ccccc2F)CC1)C1CCCCC1,-0.9%,i,-0.6%,i,-3.3%,u
Cc1ccc(C(=O)CSc2nnc(-c3ccc4[nH]c(C)c(C)c4c3)o2)cc1C,3.1%[9.24 µM],u,11.2%,i,u,i
O=C(C[N+]1(CC(O)c2ccccc2)CCOCC1)c1ccccc1 (centres undefined),x,x,x,i,x,i
CCOC(=O)[C@]12CCCC=C1N(Cc1cccc3ccccc13)C(=O)[C@H](CC(=O)NCc1cccs1)C2,u,u,u,u,-37.9%,16.4µM*
Cc1nc(N)sc1-c1csc(Nc2ccc(Cl)cn2)n1,u,i,u,i,0.6%,18.4µM*
CCc1ccc(CNC(=O)c2cc3c(C)nc4ccccc4c3o2)cc1,-8.2%,u,-0.4%,i,20µM*,i
COc1cc(C(=O)N/N=C(\C)c2ccccn2)cc(OC)c1OC,u,i,u,6.51µM*,-13.0%,7.31µM*
Cc1nn(-c2ccc(F)cc2)c(-n2cccc2)c1C(=O)N1CCN(c2ccc(F)cc2)CC1,x,u,x,u,-37.6%,16.4µM*
CCn1cc(C(=O)NCc2ccco2)c(=O)c2cc(S(=O)(=O)N3CCC(C)CC3)ccc21,u,i,u,u,-25.5%,5.8µM*
C/C(=N/NC(=O)c1ccccn1)c1ccco1,u,i,u,u,u,20.6µM*
CCOc1ccc(N(C)S(=O)(=O)c2ccc(-c3cc(C)no3)s2)cc1,7.31µM*,u,11.6µM*,5.8µM*,x,u
COc1ccc(OC)c(S(=O)(=O)n2cnc3ccccc32)c1,-3.1%,i,-6.5%,u,-30.1%,23.1µM*
CCCOc1ccccc1C1Oc2nc(SC)nnc2-c2ccccc2N1C(C)=O (centres undefined),x,u,x,i,10.1%,u
COc1ccccc1C(CCNS(=O)(=O)c1ccc(C)cc1)c1ccco1 (centres undefined),1.0%,i,-5.6%,i,x,u
COc1cccc(-c2nc3c(c(C)nn3-c3ccccc3)c3cc(OC)c(OC)cc23)c1,x,i,x,i,0.7%,i
COc1ccc(N(CC(=O)N2CCc3ccccc32)S(=O)(=O)c2c(C)noc2C)cc1,-20.0%,i,-3.6%,u,-20.4%,10.3µM*
COc1ccc(S(=O)(=O)N(CC(=O)N2CCOCC2)Cc2ccccc2)cc1C,-20.3%,i,-0.1%,i,-4.9%,2.91µM*

# Bioassay records from PubChem BioAssay.
